Measured values as given in PubChem BioAssay (Tox21).
Results filed as inconclusive are left out. A number with no mark means an inactive call. Calls follow the shape of the dose curve; as a rule, active = well fitted cell-killing curve with a large enough effect in the repeat runs; inconclusive = weak or mixed curves; inactive = no such curve, though single readings can be large or run the other way.

Assay: qHTS assay to identify small molecule antagonists of the peroxisome proliferator-activated receptor delta (PPARd) signaling pathway - cell viability counter screen (AID 743213); also: nearly all actives have a fitted effect of over 50% in size
Conditions: PPARd-bla HEK293H viability, CellTiter-Glo luminescence, 17 h; series mostly up to 62 µM; viability change, negative = cytotoxic: at the top concentration
Description: U.S. Tox21 Program National Center for Advancing Translational Sciences [NCATS] NIH Chemical Genomics Center [NCGC] U.S. Environmental Protection Agency [EPA] National Institutes of Environmental Health Sciences [NIEHS] National Toxicology Program [NTP] U.S. Food and Drug Administration [FDA] Tox21 Assay Overview: The peroxisome proliferator-activated receptors (PPARs) are lipid-activated transcription factors of the nuclear receptor superfamily with three distinct subtypes namely PPAR alpha, PPAR delta (PPARd) and PPAR gamma. All these subtypes heterodimerizes with Retinoid X receptor (RXR) and have different physiological functions. […] To identify the compounds that inhibit PPAR-delta signaling, GeneBLAzer PPAR delta UAS-bla HEK293H cell line (Invitrogen, Carlsbad, CA, USA) containing a beta-lactamase reporter gene under the control of an Upstream Activator Sequence (UAS) was used to screen the Tox21 compound library. The cytotoxicity of the Tox21 compound library against the PPARd-bla cell line was tested in parallel by measuring the cell viability using CellTiter-Glo assay (Promega, Madison, WI) in the same wells.
Tox21 Assay Protocol Summary: PPARd-bla cells were dispensed at 3000 cells/5uL/well in 1536-well black wall/clear bottom plates using a Multidrop Combi (Thermo Fisher Scientific, Waltham, MA) dispenser. After the assay plates were incubated at 37 C and 5% CO2 for 5 h, 23 nL of compounds dissolved in DMSO, positive controls or DMSO only was transferred to the assay plate by a Pintool station (Kalypsys, San Diego, CA), followed by addition of 1ul L165041 (300 nM, final concentration in the wells). The assay plates were incubated at 37 C for 17 h, and then 1 uL of LiveBLAzerTM B/G FRET substrate was added using a Bioraptr Flying Reagent Dispenser (FRD) workstation (Beckman Coulter, Indianapolis, IN, USA). The assay plates were incubated at room temperature for 2 h and fluorescence intensity was measured by an Envision plate reader (PerkinElmer, Shelton, CT). For cell viability readout that measures cytotoxicity, 3 ul/well of CellTiter-Glo reagent was added into the assay plates using a Bioraptr FRD. After 30 min incubation at room temperature, the luminescence intensity in the plates was measured using a ViewLux plate reader (PerkinElmer).
% is scaled to controls: 0 for no effect and ±100 for the full control effect.

Compared with `COP(=O)(OC)OC(c1ccc(Cl)cc1)P(=O)(OC)OC` (stereo not given), `CCN(C)C(=O)Oc1cccc([C@H](C)N(C)C)c1` is higher in “viability change, negative = cytotoxic” value: -5.89% for the first, -2.87% for the second.

Compared with `Cc1cc(C(C)(C)C)c(O)c(C)c1CC1=NCCN1`, `Cc1cccc(OCC(O)CNC(C)(C)C)c1C` (stereo not given) is higher in “viability change, negative = cytotoxic” value: -10.8% for the first, -7.8% for the second.

Going from `CC1=C(C(=O)O)N2C(=O)[C@@H](NC(=O)[C@H](N)c3ccc(O)cc3)[C@H]2SC1` to `O=C(OCc1ccccc1)C(=O)OCc1ccccc1`, the “viability change, negative = cytotoxic” value falls from 18.6% to 14%.

First: O=C(O)C(=O)Cc1ccccc1
Second: CC(CO)c1ccccc1 (stereo not given)
The “viability change, negative = cytotoxic” value of the first is higher: 12.7% for the first, 4.94% for the second.

Going from `C=CC(OCC)OCC` to `CCCCCOC(=O)CCC`, the “viability change, negative = cytotoxic” value falls from 4.43% to -1.6%.

Going from `COc1ccc2c(c1)C(=O)N(CCc1ccc(S(=O)(=O)NC(=O)NC3CCCCC3)cc1)C(=O)C2(C)C` to `CC(=O)Nc1ccc(S(=O)(=O)Nc2ccc([N+](=O)[O-])cc2)cc1`, the “viability change, negative = cytotoxic” value falls from 1.52% to -0.497%.

Going from `CCCCNC1CC(C)(C)NC(C)(C)C1` to `CN1C(C)(C)CCCC1(C)C`, the “viability change, negative = cytotoxic” value rises from -2.89% to 3.8%.

First: O=C(O)Cc1ccc(Cl)cc1Cl
Second: Cc1ccc(S(=O)(=O)O)c(C)c1
The “viability change, negative = cytotoxic” value of the first is lower: 6.46% for the first, 6.68% for the second.

Compared with `CC(C)(C)c1nnc(NS(=O)(=O)c2ccc(N)cc2)s1`, `NNc1nnc(NN)c2ccccc12` is lower in “viability change, negative = cytotoxic” value: 13.7% for the first, -23.7% for the second.

First: CCc1ccc(C=O)cc1
Second: CCOC(=O)c1ccc(OC(=O)CCCCCN=C(N)N)cc1
The “viability change, negative = cytotoxic” value of the first is higher: 10.5% for the first, -6.86% for the second.

Compared with `CC(C)CCCCOC(=O)c1ccccc1C(=O)OCCCCC(C)C`, `CC(C)OC(=O)CCCCC(=O)OC(C)C` is lower in “viability change, negative = cytotoxic” value: -6.22% for the first, -9.5% for the second.

Going from `Oc1ccccc1-c1nnco1` to `FC(F)(F)c1ccccc1-n1ccnc1`, the “viability change, negative = cytotoxic” value falls from 21.8% to 7.9%.

Compared with `CC(=O)/C=C/C1C(C)=CCC(C)C1(C)C` (stereo not given), `CC1=CCC(C(C)C)=CC1` is lower in “viability change, negative = cytotoxic” value: 9.15% for the first, 7.01% for the second.

Compared with `Nc1nnc(-c2cccc(Cl)c2Cl)c(N)n1`, `O=C(CCNNC(=O)c1ccncc1)NCc1ccccc1` is higher in “viability change, negative = cytotoxic” value: 3.98% for the first, 18.9% for the second.

First: COc1cc2c(cc1OC)[C@@H]1CC(=O)[C@@H](CC(C)C)CN1CC2
Second: O=C(CS(=O)Cc1ccco1)NC/C=C\COc1cc(CN2CCCCC2)ccn1 (stereo not given)
The “viability change, negative = cytotoxic” value of the first is lower: 2.14% for the first, 11% for the second.

Compared with `CC(C)=O`, `C=C(C)C(=O)OCC(C)(C)COC(=O)C(=C)C` is higher in “viability change, negative = cytotoxic” value: -10.8% for the first, -4.91% for the second.

In the case of `CCCCCCCCOS(=O)(=O)O`, the “viability change, negative = cytotoxic” value is reported as 5.04%.

Compared with `CC(CN)CC(C)(C)CCN` (stereo not given), `CCCCCCCCCC(C)=O` is lower in “viability change, negative = cytotoxic” value: 5.23% [at 80.4 µM] for the first, 2.21% [at 80.4 µM] for the second.

First: O=C(c1ccc(O)cc1)c1ccc(O)c(O)c1O
Second: Nc1cccc(O)c1
The “viability change, negative = cytotoxic” value of the first is higher: 6.05% [at 80.4 µM] for the first, -7.67% [at 80.4 µM] for the second.

Going from `c1ccc2nccnc2c1` to `O=C(O)CCSSCCC(=O)O`, the “viability change, negative = cytotoxic” value rises from -0.203% [at 80.4 µM] to 3.03% [at 80.4 µM].

For `C[Si](C)=O`, the viability change, negative = cytotoxic was -0.681% [at 6.26 µM].
